Assay results taken from PubChem BioAssay AID1159580 (chemical genetic matrix, 2015).
The campaign covered roughly 5,500 compounds. About 2,000 (36%) were called active. Another 18% or so got no clear call; they are omitted. The list shows a part of the results. A number with no mark means an inactive call. Rule as the data show it: active = normalized growth mostly below about 0.91 (no sharp cut-off); inconclusive = no clear call, values can overlap the other calls; inactive = mostly above about 0.92.

Test: chemical genetic growth profiling, strain panel (AID 1159580);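 also: tested at 20 µM; growth read once vehicle control cultures reached saturation at 30 °C; 1 = growth at the plate median or of vehicle wells; lower values mean less growth of the strain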
Conditions: growth OD

SMILES: O=S(=O)(O)CCS
- normalized growth (S. cerevisiae deletion strains, locus YKL009W, strain mrt4, active compounds read low): 1.02
- normalized growth (S. cerevisiae deletion strains, locus YKL068W, active compounds read low): 0.993
- normalized growth (S. cerevisiae deletion strains, locus YKL085W, strain MDH1 (second series), active compounds read low): 0.99
- normalized growth (S. cerevisiae deletion strains, locus YKL085W, strain MDH1, active compounds read low): 0.99
- normalized growth (S. cerevisiae deletion strains, locus YKL160W, strain elf1, active compounds read low): 0.941
- normalized growth (S. cerevisiae deletion strains, locus YKL190W, strain CNB1, active compounds read low): 1.01
- normalized growth (S. cerevisiae deletion strains, locus YKR001C, strain vps1, active compounds read low): 1.02
- normalized growth (S. cerevisiae deletion strains, locus YKR026C, strain gcn3, active compounds read low): 0.996
- normalized growth (S. cerevisiae deletion strains, locus YKR091W, strain srl3, active compounds read low): 0.98
- normalized growth (S. cerevisiae deletion strains, locus YLL001W, strain dnm1, active compounds read low): 1
- normalized growth (S. cerevisiae deletion strains, locus YLL026W, active compounds read low): 1.01
- normalized growth (S. cerevisiae deletion strains, locus YLL041C, strain sdh2, active compounds read low): 1
- normalized growth (S. cerevisiae deletion strains, locus YLR027C, strain aat2, active compounds read low): 0.997
- normalized growth (S. cerevisiae deletion strains, locus YLR039C, strain RIC1, active compounds read low): 1.03
- normalized growth (S. cerevisiae deletion strains, locus YLR058C, strain SHM2, active compounds read low): 1.02
- normalized growth (S. cerevisiae deletion strains, locus YLR102C, strain apc9, active compounds read low): 0.992
- normalized growth (S. cerevisiae deletion strains, locus YLR113W, strain HOG1, active compounds read low): 0.956
- normalized growth (S. cerevisiae deletion strains, locus YLR221C, strain rsa3, active compounds read low): 1.03
- normalized growth (S. cerevisiae deletion strains, locus YLR258W, strain gsy2, active compounds read low): 1
- normalized growth (S. cerevisiae deletion strains, locus YLR262C, strain YPT6 (second series), active compounds read low): 1.01
- normalized growth (S. cerevisiae deletion strains, locus YLR262C, strain YPT6, active compounds read low): 1.05
- normalized growth (S. cerevisiae deletion strains, locus YLR268W, strain sec22, active compounds read low): 0.993
- normalized growth (S. cerevisiae deletion strains, locus YLR320W, strain mms22, active compounds read low): 0.979
- normalized growth (S. cerevisiae deletion strains, locus YLR330W, strain CHS5, active compounds read low): 1.02
- normalized growth (S. cerevisiae deletion strains, locus YLR342W, strain FKS1 (second series), active compounds read low): 0.989
- normalized growth (S. cerevisiae deletion strains, locus YLR342W, strain FKS1, active compounds read low): 0.965
- normalized growth (S. cerevisiae deletion strains, locus YLR357W, strain rsc2, active compounds read low): 0.912
- normalized growth (S. cerevisiae deletion strains, locus YLR370C, strain arc18, active compounds read low): 0.98
- normalized growth (S. cerevisiae deletion strains, locus YLR371W, strain rom2, active compounds read low): 0.996
- normalized growth (S. cerevisiae deletion strains, locus YLR384C, strain iki3, active compounds read low): 0.97
- normalized growth (S. cerevisiae deletion strains, locus YLR418C, strain cdc73, active compounds read low): 0.976
- normalized growth (S. cerevisiae deletion strains, locus YML016C, strain PPZ1, active compounds read low): 1.01
- normalized growth (S. cerevisiae deletion strains, locus YML032C, strain rad52, active compounds read low): 0.992
- normalized growth (S. cerevisiae deletion strains, locus YML120C, strain ndi1, active compounds read low): 0.993
- normalized growth (S. cerevisiae deletion strains, locus YML124C, strain tub3, active compounds read low): 0.994
- normalized growth (S. cerevisiae deletion strains, locus YMR058W, strain fet3, active compounds read low): 1.01
- normalized growth (S. cerevisiae deletion strains, locus YMR078C, strain ctf18, active compounds read low): 0.991
- normalized growth (S. cerevisiae deletion strains, locus YMR125W, strain sto1, active compounds read low): 0.961
- normalized growth (S. cerevisiae deletion strains, locus YMR129W, active compounds read low): 0.988
- normalized growth (S. cerevisiae deletion strains, locus YMR205C, strain PFK2, active compounds read low): 1.01
- normalized growth (S. cerevisiae deletion strains, locus YMR223W, strain ubp8, active compounds read low): 0.987
- normalized growth (S. cerevisiae deletion strains, locus YMR231W, strain pep5, active compounds read low): 0.978
- normalized growth (S. cerevisiae deletion strains, locus YMR307W, strain GAS1, active compounds read low): 1
- normalized growth (S. cerevisiae deletion strains, locus YNL067W, strain RPL9B, active compounds read low): 1.03
- normalized growth (S. cerevisiae deletion strains, locus YNL071W, strain lat1, active compounds read low): 0.996
- normalized growth (S. cerevisiae deletion strains, locus YNL153C, strain GIM3, active compounds read low): 1.04
- normalized growth (S. cerevisiae deletion strains, locus YNL183C, strain NPR1, active compounds read low): 0.933
- normalized growth (S. cerevisiae deletion strains, locus YNL209W, strain ssb2, active compounds read low): 0.981
- normalized growth (S. cerevisiae deletion strains, locus YNL233W, strain BNI4, active compounds read low): 1.02
- normalized growth (S. cerevisiae deletion strains, locus YNL248C, strain rpa49, active compounds read low): 0.947
- normalized growth (S. cerevisiae deletion strains, locus YNL250W, strain rad50, active compounds read low): 0.987
- normalized growth (S. cerevisiae deletion strains, locus YNL271C, strain bni1, active compounds read low): 0.981
- normalized growth (S. cerevisiae deletion strains, locus YNL298W, strain CLA4, active compounds read low): 0.982
- normalized growth (S. cerevisiae deletion strains, locus YNL307C, strain MCK1, active compounds read low): 0.984
- normalized growth (S. cerevisiae deletion strains, locus YNL322C, strain KRE1 (second series), active compounds read low): 0.967
- normalized growth (S. cerevisiae deletion strains, locus YNL322C, strain KRE1, active compounds read low): 1.01
- normalized growth (S. cerevisiae deletion strains, locus YNR049C, strain mso1, active compounds read low): 0.964
- normalized growth (S. cerevisiae deletion strains, locus YNR052C, strain pop2, active compounds read low): 0.995
- normalized growth (S. cerevisiae deletion strains, locus YOL006C, strain TOP1, active compounds read low): 1.07
- normalized growth (S. cerevisiae deletion strains, locus YOL012C, strain htz1): 1.22
- normalized growth (S. cerevisiae deletion strains, locus YOL147C, strain pex11, active compounds read low): 0.989
- normalized growth (S. cerevisiae deletion strains, locus YOR001W, strain rrp6, active compounds read low): 0.996
- normalized growth (S. cerevisiae deletion strains, locus YOR061W, strain CKA2, active compounds read low): 1.02
- normalized growth (S. cerevisiae deletion strains, locus YOR069W, strain VPS5, active compounds read low): 1.01
- normalized growth (S. cerevisiae deletion strains, locus YOR070C, strain gyp1, active compounds read low): 0.988
- normalized growth (S. cerevisiae deletion strains, locus YOR080W, strain dia2, active compounds read low): 0.964
- normalized growth (S. cerevisiae deletion strains, locus YOR083W, strain WHI5, active compounds read low): 0.888 (active)
- normalized growth (S. cerevisiae deletion strains, locus YOR106W, strain vam3, active compounds read low): 0.982
- normalized growth (S. cerevisiae deletion strains, locus YOR136W, strain idh2, active compounds read low): 0.994
- normalized growth (S. cerevisiae deletion strains, locus YOR144C, strain elg1, active compounds read low): 0.993
- normalized growth (S. cerevisiae deletion strains, locus YOR184W, strain ser1, active compounds read low): 0.983
- normalized growth (S. cerevisiae deletion strains, locus YOR231W, strain MKK1, active compounds read low): 0.974
- normalized growth (S. cerevisiae deletion strains, locus YOR265W, strain rbl2, active compounds read low): 0.999
- normalized growth (S. cerevisiae deletion strains, locus YOR270C, strain vph1, active compounds read low): 0.939
- normalized growth (S. cerevisiae deletion strains, locus YOR290C, strain snf2, active compounds read low): 0.974
- normalized growth (S. cerevisiae deletion strains, locus YOR316C, strain cot1, active compounds read low): 0.988
- normalized growth (S. cerevisiae deletion strains, locus YPL051W, strain arl3, active compounds read low): 0.991
- normalized growth (S. cerevisiae deletion strains, locus YPL055C, strain LGE1, active compounds read low): 1.07
- normalized growth (S. cerevisiae deletion strains, locus YPL078C, strain atp4, active compounds read low): 0.969
- normalized growth (S. cerevisiae deletion strains, locus YPL106C, strain sse1, active compounds read low): 0.96
- normalized growth (S. cerevisiae deletion strains, locus YPL240C, strain hsp82, active compounds read low): 0.994
- normalized growth (S. cerevisiae deletion strains, locus YPL241C, strain CIN2, active compounds read low): 1.01
- normalized growth (S. cerevisiae deletion strains, locus YPL256C, strain CLN2, active compounds read low): 0.997
- normalized growth (S. cerevisiae deletion strains, locus YPR119W, strain clb2, active compounds read low): 0.99
- normalized growth (S. cerevisiae deletion strains, locus YPR141C, strain kar3, active compounds read low): 0.987
- normalized growth (S. cerevisiae deletion strains, locus YPR163C, strain tif3, active compounds read low): 0.99
- normalized growth (S. cerevisiae deletion strains, locus YPR167C, strain met16, active compounds read low): 0.98
- normalized growth (S. cerevisiae deletion strains, strain wtn01, active compounds read low): 0.981
- normalized growth (S. cerevisiae strains, strain wild type, active compounds read low): 1.01
